Test results: PubChem BioAssay (NCATS)
Results filed as inconclusive are left out. A number with no mark means an inactive call. Activity calls are given as the source filed them. Calls follow the shape of the full dose curve. Square brackets hold non-standard residues; d marks the D form. Peptide text beside a SMILES is read from it. * marks the point of attachment. Sta = CC(C)C[C@H](N)[C@@H](O)CC(=O)O; Isovaleryl = CC(C)CC(=O)*

Molecular target: Nucleoprotein (Lymphocytic choriomeningitis virus (strain Armstrong)) (UniProt P09992)
Sequence (P09992 whole entry, looked up): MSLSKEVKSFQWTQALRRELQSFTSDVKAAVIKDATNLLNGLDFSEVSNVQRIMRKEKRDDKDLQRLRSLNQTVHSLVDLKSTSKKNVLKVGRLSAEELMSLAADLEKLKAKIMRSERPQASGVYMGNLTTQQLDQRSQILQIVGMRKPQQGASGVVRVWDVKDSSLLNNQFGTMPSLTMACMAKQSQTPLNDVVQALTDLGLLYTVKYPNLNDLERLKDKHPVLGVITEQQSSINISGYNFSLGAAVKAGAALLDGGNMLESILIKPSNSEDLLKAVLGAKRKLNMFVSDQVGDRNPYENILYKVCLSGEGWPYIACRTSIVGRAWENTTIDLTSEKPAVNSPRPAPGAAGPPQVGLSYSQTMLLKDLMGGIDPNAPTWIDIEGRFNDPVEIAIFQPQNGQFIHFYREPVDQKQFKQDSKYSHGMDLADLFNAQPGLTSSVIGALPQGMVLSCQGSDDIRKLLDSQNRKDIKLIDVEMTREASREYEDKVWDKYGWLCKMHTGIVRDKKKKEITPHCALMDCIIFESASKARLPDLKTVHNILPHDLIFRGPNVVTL
Test: qHTS for Inhibitors of the Functional Ribonucleoprotein Complex (vRNP) of Lymphocytic Choriomeningitis Arenaviruses (LCMV): LCMV Primary Screen - GLuc reporter signal (AID 1347086); also: nearly all actives have a fitted effect of over 70% in size
Conditions: LCMV minigenome vRNP cell assay, Gaussia luciferase reporter; series mostly up to 57.5 µM; activity change, negative = inhibition: at the top concentration
% is scaled to controls: 0 for no effect and ±100 for the full control effect.

Row | SMILES | activity change, negative = inhibition | Potency
1 | NC(=O)C1(N2CCCCC2)CCN(CCCC(=O)c2ccc(F)cc2)CC1 | -0.0169% | –
2 | C#C[C@]1(O)CC[C@H]2[C@@H]3CCc4cc(OC)ccc4[C@H]3CC[C@@]21C | 27.6% | –
3 | COc1ccc(-c2nc3ccc(C4=NNC(=O)CC4C)cc3[nH]2)cc1 (stereo not drawn) | 66.1% | –
4 | CC(C)CC(=O)N[C@H](C(=O)N[C@H](C(=O)N[C@@H](CC(C)C)[C@@H](O)CC(=O)N[C@@H](C)C(=O)N[C@@H](CC(C)C)[C@@H](O)CC(=O)O)C(C)C)C(C)C (Isovaleryl-VV[Sta]A[Sta]-OH) | -14.4% | –
5 | C[N+](C)(C)CCCCCCCCCC[N+](C)(C)C | – | inactive
6 | CC(=O)N[C@H]1[C@H]([C@H](O)[C@H](O)CO)OC(C(=O)O)=C[C@@H]1N=C(N)N | 0.234% | –
7 | CC(=O)Nc1ccc(OCCOCCOc2ccc(NC(C)=O)cc2)cc1 | 0.644% | –
8 | CN(CCCN1c2ccccc2CCc2ccccc21)CC(=O)c1ccc(Cl)cc1 | 2.86% | –
9 | CN(C(=O)CN(CCO)CC(=O)N(C)C(C)(C)Cc1ccccc1)C(C)(C)Cc1ccccc1 | -15.3% | –
10 | C/C=C/C(=O)N(CC)c1ccccc1C | 11.1% | –
11 | CCN1CCN(c2cc(-c3ccc(F)cc3)c3c(n2)CCCCCC3)CC1 | 10.7% [at 24.7 µM] | –
12 | CC1=C(C(=O)OC(C)C)C(c2cccc([N+](=O)[O-])c2)C(C(=O)OC2CN(C(c3ccccc3)c3ccccc3)C2)=C(N)N1 (stereo not drawn) | -25.6% | –
13 | COCCc1ccc(OCC(O)CNC(C)C)cc1 (stereo not drawn) | – | inactive
14 | Cc1cc(O)c(C)c(C)c1O | -6.2% | –
15 | CC(Cc1cccc(C(F)(F)F)c1)NCCOC(=O)c1ccccc1 (stereo not drawn) | 8.45% | –
16 | C1CCN2C[C@@H]3C[C@@H](CN4CCCC[C@@H]34)[C@H]2C1 | 21.6% | –
17 | CCC1NC(=O)c2cc(S(N)(=O)=O)c(Cl)cc2N1 (stereo not drawn) | -7.11% | –
18 | Cc1ccc2c(c1)c1c3n2CCNC3CCC1 (stereo not drawn) | 2.8% | –
19 | NNc1nnc(NN)c2ccccc12 | -20.6% | –
20 | CCOC(=O)c1ccc(OC(=O)CCCCCN=C(N)N)cc1 | – | inactive
21 | C[C@@]12CCC[C@H]1[C@@H]1CC[C@H]3C[C@@H](O)CC[C@]3(C)[C@H]1CC2 | 34% | –
22 | COc1cc2[nH]c(=O)[nH]c(=O)c2cc1OC | -1.69% | –
23 | CC(C)Cc1ccc(C(C)C(=O)OCc2ccccn2)cc1 (stereo not drawn) | -5.86% | –
